{
  "source": "PubChem BioAssay (NCATS)",
  "note": "Records with an inconclusive call do not appear. Entries that show only a call come without a potency. The source made the active and inactive calls. The call rests on the fitted dose curve; in most records, active means well fitted inhibition curve with a large enough effect; inconclusive means small, poorly fitted or top-dose-only effect; inactive means no such curve, though single readings can be large or run the other way.",
  "data": [
    {"assay": "Primary qHTS for small molecule stabilizers of the endoplasmic reticulum resident proteome: Secreted ER Calcium Modulated Protein (SERCaMP) assay (AID 1508630)", "details": "SH-SY5Y GLuc-SERCaMP (Gaussia luciferase released on ER calcium loss) secretion, thapsigargin, luminescence; series mostly up to 38.4 µM", "how_it_was_run": "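The SH-SY5Y reporter protocol was run at 3 concentrations up to 38.3 uM (primary) or 11 concentrations (follow-up): 16 h compound, 100 nM thapsigargin for 4 h, then extracellular luciferase luminescence.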", "values": [
      {"smiles": "CC(=O)N1CCC2(CC1)CN(Cc1ccccc1)C2", "Potency": "inactive"},
      {"smiles": "Cn1cccc1C(=O)N1CCC2(CCN(C(=O)Nc3cccc(F)c3)CC2)CC1", "Potency": "inactive"},
      {"smiles": "COCC(=O)N1CCC2(CC1)CCN(C(=O)Nc1ccc(OC)cc1)CC2", "Potency": "inactive"},
      {"smiles": "COC(=O)N1CCC[C@@]2(CCN(c3ccncc3)C2)C1", "Potency": "inactive"},
      {"smiles": "COC(=O)N1CCC2(CCN(C(=O)NC(C)C)CC2)CC1", "Potency": "inactive"},
      {"smiles": "O=C(Nc1cccc(F)c1)N1CCC2(CCNCC2)CC1", "Potency": "inactive"},
      {"smiles": "O=S(=O)(c1ccccc1)N1CCC2(CCN(C(c3ccccc3)c3ccccc3)CC2)CC1", "Potency": "inactive"},
      {"smiles": "CC(C)NC(=O)N1CC[C@@]2(CCCN(C(=O)c3cccn3C)C2)C1", "Potency": "inactive"},
      {"smiles": "CS(=O)(=O)N1CCC2(CCN(c3ccccc3)CC2)CC1", "Potency": "inactive"},
      {"smiles": "CC(C)NC(=O)N1CC[C@@]2(CCCN(C(=O)Oc3ccccc3)C2)C1", "Potency": "inactive"},
      {"smiles": "COc1ccc(NC(=O)N2CC[C@@]3(CCCNC3)C2)cc1", "Potency": "inactive"},
      {"smiles": "O=C(c1ccncc1)N1CCC2(CC1)CN(c1ncccn1)C2", "Potency": "inactive"},
      {"smiles": "COc1ccc(NC(=O)N2CC3(CCN(C(=O)c4cccn4C)CC3)C2)cc1", "Potency": "inactive"},
      {"smiles": "COC(=O)N1CCC2(CC1)CN(C(=O)Nc1ccccc1)C2", "Potency": "inactive"},
      {"smiles": "COc1ccccc1CN1CC[C@@]2(CCCN(C(=O)c3c(C)noc3C)C2)C1", "Potency": "inactive"},
      {"smiles": "CC(=O)N1CCC[C@@]2(CCN(Cc3ccccc3)C2)C1", "Potency": "inactive"},
      {"smiles": "O=C(c1csnn1)N1CCC2(CCCN(Cc3cc(C(F)(F)F)cc(C(F)(F)F)c3)C2)CC1", "Potency": "inactive"},
      {"smiles": "CS(=O)(=O)N1CCC2(CC1)CN(C(=O)Nc1ccccc1)C2", "Potency": "inactive"},
      {"smiles": "O=C(Nc1cccc(F)c1)N1CCC2(CC1)CCN(C(=O)c1csnn1)CC2", "Potency": "inactive"},
      {"smiles": "COCC(=O)N1CCC2(CCCN(C(=O)Nc3cccc(F)c3)C2)CC1", "Potency": "inactive"},
      {"smiles": "COc1ccc(NC(=O)N2CCC3(CC2)CCN(C(=O)c2cnccn2)CC3)cc1", "Potency": "inactive"},
      {"smiles": "O=C(Nc1ccccc1)N1CCC2(CC1)CCN(C(=O)c1csnn1)CC2", "Potency": "inactive"},
      {"smiles": "COC(=O)N1CCC[C@@]2(CCN(C(=O)Nc3ccccc3)C2)C1", "Potency": "inactive"},
      {"smiles": "COc1ccc(C(=O)N2CCC3(CCCN(Cc4ccncc4)C3)CC2)cc1", "Potency": "inactive"},
      {"smiles": "O=C(c1cc(C(F)(F)F)cc(C(F)(F)F)c1)N1CCC[C@@]2(CCN(Cc3ccncc3)C2)C1", "Potency": "inactive"},
      {"smiles": "COc1ccc(NC(=O)N2CC3(CCN(C(=O)c4c(C)noc4C)CC3)C2)cc1", "Potency": "inactive"},
      {"smiles": "O=C(Nc1ccccc1)N1CCC2(CC1)CCN(C(=O)c1cnccn1)CC2", "Potency": "inactive"},
      {"smiles": "COC(=O)N1CCC2(CC1)CN(c1cccc(-c3ccccc3)c1)C2", "Potency": "inactive"},
      {"smiles": "COCC(=O)N1CCC[C@@]2(CCN(c3ncccn3)C2)C1", "Potency": "inactive"},
      {"smiles": "O=C(Nc1cccc(F)c1)N1CC2(CCN(C(=O)c3csnn3)CC2)C1", "Potency": "inactive"},
      {"smiles": "COCC(=O)N1CCC2(CC1)CN(C(=O)Nc1cccc(C#N)c1)C2", "Potency": "inactive"},
      {"smiles": "CC(C)NC(=O)N1CCC2(CC1)CCN(S(C)(=O)=O)CC2", "Potency": "inactive"},
      {"smiles": "O=C(c1csnn1)N1CCC2(CC1)CN(c1ccncc1)C2", "Potency": "inactive"},
      {"smiles": "COCC(=O)N1CCC2(CC1)CCN(C(=O)Nc1cccc(F)c1)CC2", "Potency": "inactive"},
      {"smiles": "O=C(c1cnccn1)N1CCC2(CCN(Cc3nccs3)CC2)CC1", "Potency": "inactive"},
      {"smiles": "CC(=O)N1CCC2(CC1)CN(c1ccncc1)C2", "Potency": "inactive"},
      {"smiles": "CS(=O)(=O)N1CCC2(CCN(C(=O)Nc3cccc(F)c3)CC2)CC1", "Potency": "inactive"},
      {"smiles": "O=C(Nc1ccccc1)N1CC[C@@]2(CCCN(C(=O)c3ccco3)C2)C1", "Potency": "inactive"},
      {"smiles": "CS(=O)(=O)N1CCC[C@@]2(CCN(C(=O)Nc3ccccc3)C2)C1", "Potency": "inactive"},
      {"smiles": "Cc1noc(C)c1C(=O)N1CCC[C@@]2(CCN(C(=O)NC(C)C)C2)C1", "Potency": "inactive"}
    ]}
  ]
}
